Data as given in the supplement of paper PMC10127200.
Structures can show the parent of a compound that is named as a salt.

How the values were obtained:
Test in all cases: Euclidean distance of Cell Painting phenotypic profile (signed KS, 77 features) to DMSO centroid (dimensionless distance); 5 or 10 uM (library dependent); higher = stronger phenotypic change vs DMSO (phenoactivity)
Conditions in all cases: 48 h
[1] = system: 786-O
Method in brief: (§1)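 Five cancer lines and a healthy fibroblast line received library compounds at 10 or 5 uM (library-dependent, 0.1% DMSO final) for 48 h. Stained cells were imaged confocally at 20X (9 fields/well). Harmony extracted 77 features, each scored as a signed Kolmogorov-Smirnov statistic against same-plate vehicle wells. Profiles were plate-position corrected, correlation-weighted and replicate-averaged at the top dose. Phenoactivity is the Euclidean distance from each profile to the median vehicle profile.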

[2] = system: A549
Method in brief: as §1

[3] = system: DU145
Method in brief: as §1

[4] = system: FB
Method in brief: as §1

[5] = system: HEPG2
Method in brief: as §1

[6] = system: OVCAR4
Method in brief: as §1

Row | Structure (SMILES) | Euclidean distance [1] | Euclidean distance [2] | Euclidean distance [3] | Euclidean distance [4] | Euclidean distance [5] | Euclidean distance [6]
1 | O=C(Nc1c(Cl)cncc1Cl)c1ccc(OC(F)F)c(OCC2CC2)c1 [Roflumilast] | 1.07 | 1.27 | 0.92 | 0.952 | 0.815 | 1.12
2 | Cc1ncc([N+](=O)[O-])n1CC(O)CCl (stereo not given) [Ornidazole] | 1.17 | 0.686 | 0.775 | 1.03 | 0.557 | 0.676
3 | Nc1ccn(C[C@@H](CO)OCP(=O)(O)O)c(=O)n1 [Cidofovir] | 1.22 | 1.39 | 1.14 | 0.855 | 0.834 | 1.26
4 | C#C[C@]1(O)CC[C@H]2[C@@H]3CCc4cc(O)ccc4[C@H]3CC[C@@]21C [Ethinyl Estradiol] | 1.42 | 0.969 | 1.83 | 1.09 | 0.768 | 1.82
5 | CC(=O)O[C@H]1C[C@@H]2CC[C@@H]3[C@H](CC[C@@]4(C)[C@H]3C[C@H]([N+]3(C)CCCCC3)[C@@H]4OC(C)=O)[C@@]2(C)C[C@@H]1N1CCCCC1 [Vecuronium Bromide] | 1.85 | 1.53 | 1.34 | 1.07 | 0.966 | 1.28
6 | CS(=O)(=O)CCC#N [Dapansutrile (OLT1177)] | 0.937 | 0.857 | 2.91 | 0.633 | 0.92 | 1.45
7 | CCN1C(=O)C=CC1=O [N-Ethylmaleimide (NEM)] | 3.6 | 1.27 | 1.23 | 1.58 | 0.6 | 1.06
8 | C[C@H]1O[C@@H](n2cc(F)c(=O)[nH]c2=O)[C@H](O)[C@@H]1O [Doxifluridine] | 0.747 | 1.07 | 0.886 | 0.864 | 2.72 | 1.03
9 | COc1cc2c(Oc3ccc4[nH]c(C)cc4c3F)ncnc2cc1OCCCN1CCCC1 [Cediranib Maleate] | 4.34 | 4.46 | 3.51 | 4.67 | 4.09 | 5.11
10 | C=CC1=C(C(=O)O)N2C(=O)[C@@H](NC(=O)/C(=N\O)c3csc(N)n3)[C@H]2SC1 [Cefdinir] | 0.892 | 0.765 | 2.48 | 1.4 | 1.17 | 0.686
11 | CNC(=O)c1ccccc1Nc1nc(Nc2ccc(N3CCOCC3)cc2OC)ncc1Cl | 2.97 | 3.02 | 2.18 | 3.92 | 2.08 | 3.5
12 | N[C@@]1(C(=O)O)CS(=O)(=O)[C@H]2[C@H](C(=O)O)[C@H]21 | 0.494 | 1.32 | 0.671 | 0.749 | 0.743 | 0.75
13 | N[C@H](C(=O)O)[C@H](O)c1ccc(O)c(O)c1 [Droxidopa] | 0.967 | 0.876 | 0.724 | 0.744 | 1.01 | 0.873
14 | C[N+]1(C)CCC(=C(c2ccccc2)c2ccccc2)CC1 [Diphemanil Methylsulfate] | 1.08 | 0.915 | 1.02 | 0.946 | 0.465 | 1.83
15 | O=c1ccn([C@@H]2O[C@H](COP(=O)(O)OP(=O)(O)OP(=O)(O)OP(=O)(O)OC[C@H]3O[C@@H](n4ccc(=O)[nH]c4=O)[C@H](O)[C@@H]3O)[C@@H](O)[C@H]2O)c(=O)[nH]1 [Diquafosol Tetrasodium] | 0.977 | 0.68 | 0.599 | 1.1 | 0.787 | 1.2
16 | CC#CC(=O)N1CC[C@@H](n2c(=O)n(-c3ccc(Oc4ccccc4)cc3)c3c(N)ncnc32)C1 [ONO-4059 (GS-4059) hydrochloride] | 1.09 | 0.871 | 1.8 | 1.99 | 0.863 | 0.627
17 | Nc1ncnc2c1ncn2[C@@H]1O[C@H](CO)[C@@H](O)[C@H]1O [Adenosine] | 1.13 | 2.77 | 1.12 | 0.92 | 0.753 | 1.22
18 | CC(=O)OC(C)OC(=O)C(C)c1ccc(-c2ccccc2)c(F)c1 (stereo not given) [Flurbiprofen Axetil] | 1.28 | 0.882 | 0.893 | 1.57 | 1.39 | 1.44
19 | Cn1nnc(-c2ccc(-c3ccc(N4C[C@H](COP(=O)(O)O)OC4=O)cc3F)cn2)n1 [Tedizolid Phosphate] | 0.75 | 0.64 | 0.82 | 0.929 | 0.638 | 0.87
20 | CC(C)(CO)[C@@H](O)C(=O)NCCC(=O)O [D-Pantothenic acid] | 1.36 | 0.696 | 0.734 | 1.08 | 0.485 | 1.11
21 | Cc1cc(-c2ccc(/N=N/c3ccc4c(S(=O)(=O)O)cc(S(=O)(=O)O)c(N)c4c3O)c(C)c2)ccc1/N=N/c1ccc2c(S(=O)(=O)O)cc(S(=O)(=O)O)c(N)c2c1O [Evans Blue] | 0.929 | 0.808 | 0.955 | 1.65 | 0.481 | 1.37
22 | C[C@H]1c2cccc(O)c2C(=O)C2=C(O)[C@]3(O)C(=O)C(C(N)=O)=C(O)[C@@H](N(C)C)[C@@H]3[C@@H](O)[C@@H]21 [Doxycycline monohydrate] | 0.783 | 0.495 | 1.01 | 0.929 | 0.637 | 0.672
23 | CC1(C)OCCn2c1nc1c(N3CCOCC3)nc(-c3cnc(N)nc3)nc12 | 2.79 | 2.94 | 2.05 | 4.44 | 2.32 | 2.93

Row | Structure (SMILES) | Euclidean distance [1] | Euclidean distance [2] | Euclidean distance [3] | Euclidean distance [4] | Euclidean distance [5] | Euclidean distance [6]
24 | CCCN1CCCC[C@H]1C(=O)Nc1c(C)cccc1C [Ropivacaine] | 1.19 | 1.64 | 0.902 | 1.93 | 1.18 | 1.31
25 | CN1C(=O)C(Cc2c[nH]c3ccccc23)NC1=S (stereo not given) [Necrostatin-1] | 1.05 | 1.61 | 1.1 | 0.994 | 0.953 | 1.55
26 | CN[C@@H]1[C@@H](O[C@H]2O[C@H](CO)[C@@H](N)[C@H](O)[C@H]2O)OC2C[C@@H](N)[C@@H](O[C@H]3[C@H](O)[C@@H](O)[C@H](N)C[C@@H]3N)OC2[C@@H]1O (stereo not given in full) [Apramycin Sulfate] | 1.51 | 0.794 | 0.965 | 1.27 | 0.895 | 1.19
27 | CC(C)c1ccc2oc3nc(N)c(C(=O)O)cc3c(=O)c2c1 [Amlexanox] | 0.725 | 0.9 | 0.886 | 0.891 | 0.909 | 0.738
28 | c1coc(CNc2ncnc3[nH]cnc23)c1 [Kinetin] | 1.36 | 1.02 | 0.682 | 1.33 | 0.627 | 1.72
29 | CO[C@H]1C[C@@H]2CC[C@@H](C)[C@@](O)(O2)C(=O)C(=O)N2CCCC[C@H]2C(=O)O[C@H]([C@H](C)C[C@@H]2CC[C@@H](OCCO)[C@H](OC)C2)CC(=O)[C@H](C)/C=C(\C)[C@@H](O)[C@@H](OC)C(=O)[C@H](C)C[C@H](C)/C=C/C=C/C=C/1C [Everolimus (RAD001)] | 2.45 | 1.83 | 2.74 | 3.19 | 1.73 | 1.9
30 | Cc1c(N(C)C)c(=O)n(-c2ccccc2)n1C [Amidopyrine] | 1.3 | 0.92 | 0.804 | 1.15 | 1.63 | 1.17
31 | Cc1c(S(=O)(=O)O)oc2c1C(=O)C(=O)c1c-2ccc2c1CCCC2(C)C [Tanshinone IIA sulfonate (sodium)] | 0.814 | 0.633 | 1.71 | 1.05 | 0.728 | 1.24
32 | O=C(O)/C=C/c1ccc(Cn2ccnc2)cc1 [Ozagrel sodium] | 1.06 | 1.08 | 1.01 | 1.07 | 1.03 | 0.564
33 | COc1c2occc2c(OC)c2c(=O)cc(C)oc12 [Khellin] | 1.37 | 0.619 | 0.84 | 0.769 | 1.17 | 0.887
34 | CC(C)C[C@H](NC(=O)[C@@H](COC(C)(C)C)NC(=O)[C@H](Cc1ccc(O)cc1)NC(=O)[C@H](CO)NC(=O)[C@H](Cc1c[nH]c2ccccc12)NC(=O)[C@H](Cc1cnc[nH]1)NC(=O)[C@@H]1CCC(=O)N1)C(=O)N[C@@H](CCCNC(=N)N)C(=O)N1CCC[C@H]1C(=O)NNC(N)=O [Goserelin Acetate] | 1.49 | 0.535 | 2.39 | 0.568 | 0.784 | 1.07
35 | N=C(N)N [Guanidine HCl] | 0.653 | 0.962 | 0.525 | 0.612 | 0.512 | 0.648
36 | O=C(O)CC[C@H]1CC[C@@](c2cc(F)ccc2F)(S(=O)(=O)c2ccc(Cl)cc2)CC1 | 1.76 | 1.71 | 0.876 | 1.8 | 1.76 | 1.58
37 | CCCNCC(O)COc1ccccc1C(=O)CCc1ccccc1 (stereo not given) [Propafenone HCl] | 1.59 | 1.51 | 1.37 | 1.36 | 0.85 | 1.26
38 | COc1cc2c(cc1OC)CN(CCc1ccc(NC(=O)c3cc(OC)c(OC)cc3NC(=O)c3cnc4ccccc4c3)cc1)CC2 [Tariquidar] | 0.987 | 1.26 | 1 | 1.17 | 0.844 | 1.04
39 | CCOC(=O)[C@H](CCc1ccccc1)N[C@@H](C)C(=O)N1Cc2cc(OC)c(OC)cc2C[C@H]1C(=O)O [Moexipril HCl] | 1.48 | 1.49 | 1.02 | 0.74 | 2.35 | 1.78
40 | Cc1nccn1CCC(C(N)=O)(c1ccccc1)c1ccccc1 [Imidafenacin] | 0.703 | 1.19 | 1.34 | 1.02 | 0.727 | 1.42
41 | CCc1cc2c(cc1CC)CC(NC[C@H](O)c1ccc(O)c3[nH]c(=O)ccc13)C2 [Indacaterol Maleate] | 0.915 | 0.63 | 1.14 | 1.67 | 0.818 | 1.02
42 | CO[C@H]1O[C@@H]2O[C@@]3(C)CC[C@H]4[C@H](C)CC[C@@H]([C@H]1C)[C@@]24OO3 [Artemether] | 1.43 | 1.11 | 0.712 | 1.28 | 0.672 | 1.26
43 | C[C@@H]1C[C@H]2[C@@H]3CCC4=CC(=O)C=C[C@]4(C)[C@@]3(F)[C@@H](O)C[C@]2(C)[C@@]1(O)C(=O)COP(=O)(O)O [Dexamethasone Sodium Phosphate] | 1.79 | 2.25 | 2.22 | 1.44 | 0.744 | 2.38
44 | CCCCCCCCCCCCCCCCCCOCC(O)CO (stereo not given) [Batyl alcohol] | 0.871 | 0.609 | 0.705 | 1.18 | 0.262 | 0.921
45 | CCCc1nc2c(C)cc(-c3nc4ccccc4n3C)cc2n1Cc1ccc(-c2ccccc2C(=O)O)cc1 [Telmisartan] | 1.83 | 0.747 | 1.03 | 1.03 | 1.95 | 1.02
